Measurements published in the supplement of paper PMC10849652.
Of roughly 8,800 targets only a part is listed; those with a hit were picked by preference. About 0.5% of all pairs of compound and target were hits.

How the values were obtained:
Assay in all cases: log2 fold change, soluble protein after heating vs DMSO (PISA); higher = thermal stabilisation; K562 lysate, 10 uM; active = over 0.2 and 3.5 SD of the protein, either way, in both replicates (recomputed)
[1] = compound: Cc1sc2c(c1C)C(c1ccc(Cl)cc1)=N[C@@H](CC(=O)OC(C)(C)C)c1nnc(C)n1-2
Method in brief: (§1)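 A 30 min treatment with 10 μM compound was applied to crude K562 extract at 1 mg/mL protein in PBS pH 7.4 with 1 mM MgCl2. Heating for 3 min spanned 48°C-58°C, after which aliquots were pooled, adjusted to 0.5% NP-40 at 4°C and spun at 21,000xg for 90 min. TMTpro 16plex LC-MS/MS of the supernatant, with channel sums equalised, gave values recorded as log-two fold change in thermal stability against solvent controls, from duplicates.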

[2] = compound: C1=CC=C(C=C1)[C@H](COC2=CC3=C(C=C2)NC(=O)N3)NC(=O)C4=CC=CN(C4=O)CC5=CC(=C(C=C5)F)F
Method in brief: as §1

[3] = compound: CC1=C(SC2=C1C(=N[C@H](C3=NN=C(N32)C)CC(=O)N)C4=CC=C(C=C4)Cl)C
Method in brief: as §1

[4] = compound: CC1=C2C(=CC=C1)N=C(N(C2=O)C3=CC=CC=C3C)CN4C=NC5=C(N=CN=C54)N
Method in brief: as §1

[5] = compound: c1ccc([C@@H]2C[C@H]2NC2CCNCC2)cc1
Method in brief: as §1

Measured: log2 fold change

ZNF146 (UniProt Q15072)
Chain of UniProt Q15072 (Q15072 whole entry, looked up): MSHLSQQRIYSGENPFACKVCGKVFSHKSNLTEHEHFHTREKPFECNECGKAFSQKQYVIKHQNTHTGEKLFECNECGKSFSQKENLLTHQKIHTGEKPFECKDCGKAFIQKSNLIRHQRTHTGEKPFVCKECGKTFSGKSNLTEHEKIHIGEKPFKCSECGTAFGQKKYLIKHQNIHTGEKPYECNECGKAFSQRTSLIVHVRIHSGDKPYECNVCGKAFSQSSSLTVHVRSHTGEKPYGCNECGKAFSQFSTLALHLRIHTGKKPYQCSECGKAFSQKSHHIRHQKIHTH
inactive: [1] -0.059

WDCP (UniProt Q9H6R7)
Chain of UniProt Q9H6R7 (Q9H6R7 whole entry, looked up): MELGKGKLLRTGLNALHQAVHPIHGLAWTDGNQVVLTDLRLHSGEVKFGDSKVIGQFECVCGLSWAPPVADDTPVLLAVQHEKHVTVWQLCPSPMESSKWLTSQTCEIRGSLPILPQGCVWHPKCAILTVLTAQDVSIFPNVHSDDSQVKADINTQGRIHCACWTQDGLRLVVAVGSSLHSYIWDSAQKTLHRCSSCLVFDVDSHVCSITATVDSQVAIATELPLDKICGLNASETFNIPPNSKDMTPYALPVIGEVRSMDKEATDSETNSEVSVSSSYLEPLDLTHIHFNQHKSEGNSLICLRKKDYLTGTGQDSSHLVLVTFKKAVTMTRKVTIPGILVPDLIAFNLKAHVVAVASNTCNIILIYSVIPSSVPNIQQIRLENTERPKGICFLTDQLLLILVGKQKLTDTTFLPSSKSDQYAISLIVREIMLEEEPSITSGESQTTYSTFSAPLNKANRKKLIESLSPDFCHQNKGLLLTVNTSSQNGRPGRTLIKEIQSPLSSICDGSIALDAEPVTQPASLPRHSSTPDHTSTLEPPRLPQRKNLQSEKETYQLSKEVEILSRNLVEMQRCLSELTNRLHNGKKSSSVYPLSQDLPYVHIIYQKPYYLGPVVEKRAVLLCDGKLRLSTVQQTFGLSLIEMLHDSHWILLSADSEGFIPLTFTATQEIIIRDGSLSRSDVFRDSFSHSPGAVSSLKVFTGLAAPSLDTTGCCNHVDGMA
inactive: [2] 0.023 | [3] 0.068 | [4] -0.04 | [1] 0.049 | [5] 0.025

ZSWIM8 isoform 4 (UniProt A7E2V4)
Chain of UniProt A7E2V4 (A7E2V4 whole entry, looked up): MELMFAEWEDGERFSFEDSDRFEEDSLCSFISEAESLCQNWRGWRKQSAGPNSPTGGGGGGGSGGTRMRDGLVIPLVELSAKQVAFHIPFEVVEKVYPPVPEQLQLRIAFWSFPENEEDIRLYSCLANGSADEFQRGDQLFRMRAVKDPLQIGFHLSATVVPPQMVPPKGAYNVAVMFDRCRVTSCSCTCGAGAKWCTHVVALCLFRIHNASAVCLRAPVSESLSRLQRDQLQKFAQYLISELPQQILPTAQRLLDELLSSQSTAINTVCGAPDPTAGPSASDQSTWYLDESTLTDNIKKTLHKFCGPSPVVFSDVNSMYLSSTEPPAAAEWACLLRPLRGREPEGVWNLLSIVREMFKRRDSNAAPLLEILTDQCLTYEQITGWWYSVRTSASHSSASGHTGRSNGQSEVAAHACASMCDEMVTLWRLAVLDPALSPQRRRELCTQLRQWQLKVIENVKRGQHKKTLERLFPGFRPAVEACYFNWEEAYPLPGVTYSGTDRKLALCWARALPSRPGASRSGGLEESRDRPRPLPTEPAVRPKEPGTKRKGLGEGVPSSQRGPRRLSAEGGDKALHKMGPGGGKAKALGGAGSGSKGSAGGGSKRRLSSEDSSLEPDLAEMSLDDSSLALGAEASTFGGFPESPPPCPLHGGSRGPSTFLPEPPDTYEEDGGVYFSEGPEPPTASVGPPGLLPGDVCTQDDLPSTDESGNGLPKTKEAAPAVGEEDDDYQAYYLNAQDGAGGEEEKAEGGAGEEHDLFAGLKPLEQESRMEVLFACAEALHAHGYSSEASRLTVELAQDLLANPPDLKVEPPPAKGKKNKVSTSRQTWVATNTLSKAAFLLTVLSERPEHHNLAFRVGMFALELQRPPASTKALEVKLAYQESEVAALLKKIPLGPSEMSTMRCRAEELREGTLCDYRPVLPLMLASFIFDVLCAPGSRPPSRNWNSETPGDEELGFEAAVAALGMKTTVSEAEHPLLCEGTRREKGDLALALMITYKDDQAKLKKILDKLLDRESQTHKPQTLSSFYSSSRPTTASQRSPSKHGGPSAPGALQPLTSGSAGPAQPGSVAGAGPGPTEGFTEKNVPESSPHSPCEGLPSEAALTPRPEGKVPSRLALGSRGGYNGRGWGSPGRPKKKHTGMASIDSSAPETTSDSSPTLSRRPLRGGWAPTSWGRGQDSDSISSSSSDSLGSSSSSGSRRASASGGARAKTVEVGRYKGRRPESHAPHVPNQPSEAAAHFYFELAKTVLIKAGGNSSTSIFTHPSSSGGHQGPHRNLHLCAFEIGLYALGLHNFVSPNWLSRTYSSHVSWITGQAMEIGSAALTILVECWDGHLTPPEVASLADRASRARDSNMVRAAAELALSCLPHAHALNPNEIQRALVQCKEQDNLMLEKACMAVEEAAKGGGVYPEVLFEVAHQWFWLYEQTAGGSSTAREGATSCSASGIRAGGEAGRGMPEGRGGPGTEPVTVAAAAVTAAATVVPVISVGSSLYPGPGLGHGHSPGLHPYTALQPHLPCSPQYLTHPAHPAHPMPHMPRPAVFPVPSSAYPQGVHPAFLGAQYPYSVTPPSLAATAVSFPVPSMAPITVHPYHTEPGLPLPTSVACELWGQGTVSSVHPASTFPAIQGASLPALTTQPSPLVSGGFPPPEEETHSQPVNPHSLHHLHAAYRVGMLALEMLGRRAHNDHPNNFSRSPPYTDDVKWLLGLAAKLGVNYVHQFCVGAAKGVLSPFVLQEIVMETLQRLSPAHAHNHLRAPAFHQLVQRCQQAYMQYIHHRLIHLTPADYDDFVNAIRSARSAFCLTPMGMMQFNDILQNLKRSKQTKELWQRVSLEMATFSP
inactive: [2] 0.076 | [3] -0.038 | [4] 0.071 | [1] 0.013 | [5] 0.03
